# PubChem BioAssay
# Active and inactive are the calls of the source. Unless noted, no rule for the calls is given here.
# Columns and labels:
# [1] = test system: XIP peptide (Xip251-270) binding; assay: XIP fragment 251-270 binding compounds – biochemical, small-molecule microarray, fluorescence 635/667 nm, 0.1 µg/mL protein, primary screen (AID 1182); details: fluorescent protein binding, 635 nm, higher = more signal, called active from +8 up or from −8 down
# XIP peptide (Xip251-270) = assay: compounds binding XIP fragment 251-270 – biochemical, small-molecule microarray, fluorescence 635/667 nm, 0.5 µg/mL protein, primary screen (AID 1183); details: fluorescence 635 nm, higher = more signal
# [2] = blood-stage malaria parasite viability loss – strain 3D7, DAPI fluorescence, 100 nL, primary screen (AID 1184);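 also: parasites grown inside human red blood cells in medium with human serum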; details: P. falciparum 3D7 growth, 3 d, higher = more signal
# [3] = biological target: Homeobox protein Hox-A13 (Mus musculus) (UniProt Q62424); assay: disruptors of Hoxa13 oligonucleotide interaction – biochemical, fluorescence polarization, labeled oligonucleotide, primary screen (AID 1185); details: Hoxa13:DNA binding, 15 min, higher = more signal, called active from +8 up or from −8 down
# [4] = blockers of DNA damage checkpoint Chk1 activation – imaging, HeLa, hydroxyurea, phospho-Chk1 antibody, percent positive cells, primary screen (AID 1186); details: hydroxyurea-induced phospho-Chk1 immunofluorescence imaging, higher = more signal
# [5] = blockers of DNA damage checkpoint Chk1 activation – imaging, HeLa, hydroxyurea, phospho-Chk1 nuclear intensity, primary screen (AID 1187); details: hydroxyurea-induced phospho-Chk1 immunofluorescence imaging, higher = more signal
# Homeobox protein Hox-A13 (Mus musculus), sequence (Q62424 whole entry, looked up): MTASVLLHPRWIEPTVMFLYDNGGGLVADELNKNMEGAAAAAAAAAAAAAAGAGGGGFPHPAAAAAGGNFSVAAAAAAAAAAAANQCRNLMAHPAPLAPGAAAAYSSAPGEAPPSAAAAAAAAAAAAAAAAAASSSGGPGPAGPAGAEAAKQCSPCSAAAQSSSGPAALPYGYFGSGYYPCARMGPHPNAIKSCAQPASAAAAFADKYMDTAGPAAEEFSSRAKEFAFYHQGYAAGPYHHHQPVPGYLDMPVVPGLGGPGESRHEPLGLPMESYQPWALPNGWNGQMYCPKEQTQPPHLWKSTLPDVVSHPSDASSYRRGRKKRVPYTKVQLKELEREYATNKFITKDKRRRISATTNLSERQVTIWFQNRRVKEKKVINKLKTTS
Structure (SMILES),composite z-score [1],composite z-score (XIP peptide (Xip251-270)),z-score [2],z-score [3],z-score [4],z-score [5]
CCOC(=O)C[C@H]1[C@H](OC(=O)c2ccccc2-c2ccccc2)[C@@H](NC(=O)C2CCCCC2)c2cc(OCCCO)ccc2N1C(=O)Cc1ccc(OC)cc1,0.0141 (inactive),0.333,0.273,-3.62 (inactive),-0.0021 (inactive),0.223 (inactive)
O=C1NC(=O)C2C1C=CC(C(O)c1c(F)cccc1Cl)N2Nc1ccc(Cl)cc1Cl (configuration not stated),0.831 (inactive),0.709,-0.0027,-6.24 (inactive),1.05 (inactive),0.702 (inactive)
CC(C)C(CO)N1C(=O)[C@@H]2C3C(=O)OCCC/C=C\[C@H]3OC23C=CCN(C(C)(C)C)C(=O)[C@@H]13 (some centres not stated),-0.68 (inactive),-0.201,1.16,-5.07 (inactive),0.0464 (inactive),-0.0642 (inactive)
O=C1OCC=C[C@H]2OC34C=CCN(c5ccc(Cl)cc5)C(=O)[C@H]3N(CCO)C(=O)[C@@H]4[C@@H]12 (some centres not stated),-0.0292 (inactive),-0.457,1.05,-2.74 (inactive),-0.435 (inactive),-0.457 (inactive)
C[C@H]1NC(=O)[C@@]23C(=O)N[C@@H](Cc4ccccc4)C2[C@H](C)[C@@]2(C)O[C@H]2C3/C=C/C/C=C\CNC(=O)[C@H](Cc2ccccc2)NC1=O (some centres not stated),0.0017 (inactive),0.424,-1.4,-7.15 (inactive),0.116 (inactive),0.368 (inactive)
C=CCN1Cc2ccccc2[C@H]2OC(c3ccc(OCCCO)cc3)=N[C@@]2(CC=C)C1=O,0.808 (inactive),0.746,-2.15,-3.06 (inactive),-0.39 (inactive),-0.0236 (inactive)
O=C1O[C@H](c2ccccc2)[C@H](c2ccccc2)N2[C@H]1[C@@H](C(=O)Nc1nc3ccccc3s1)[C@]1(C(=O)Nc3ccc(C#CC4(O)CCCCCC4)cc31)[C@H]2c1ccccc1OCCO,0.0536 (inactive),0.812,-2.09,2.05 (inactive),0.66 (inactive),0.976 (inactive)
OCCCC1=CC(c2ccc(CN3CCCC3)cc2)N(Cc2sc3ccccc3c2Cl)CC1 (configuration not stated),0.705 (inactive),0.797,-3.1,-1.38 (inactive),-0.186 (inactive),-0.276 (inactive)
C=C[C@@H](COC(C)=O)N(C(=O)OC(C)(C)C)S(=O)(=O)c1ccc(Br)cc1,0.805 (inactive),0.546,0.573,-2.35 (inactive),-0.506 (inactive),-0.474 (inactive)
CN1C(=O)C2C=CC(C(O)c3ccc(F)cc3)N(Nc3ccccc3)C2C1=O (configuration not stated),0.477 (inactive),0.466,-0.102,-2.9 (inactive),0.264 (inactive),-0.232 (inactive)
CN(C)C(=O)[C@@]1(Cc2ccccc2CN=[N+]=[N-])N=C(c2ccc(OCCCO)cc2)O[C@H]1c1ccccc1CN=[N+]=[N-],0.105 (inactive),0.707,-2.15,-2.04 (inactive),-0.0765 (inactive),0.127 (inactive)
CN(C)CCCNC(=O)[C@@]1(c2ccc([N+](=O)[O-])cc2)CC(=O)N(CC23CC4CC(CC(C4)C2)C3)[C@@H]1c1ccc(CO)cc1I,0.166 (inactive),0.86,-2.16,8.34 (active),-0.449 (inactive),-0.766 (inactive)
C=C(C)c1cc2c(c(CCCCCC)n1)[Si](C(C)C)(C(C)C)OC2,-0.525 (inactive),-0.115,-0.631,-1.76 (inactive),0.213 (inactive),1.53 (inactive)
CC(c1ccccc1)C(O)C1C=CC2C(=O)N(c3ccccc3)C(=O)C2N1Nc1ccc([N+](=O)[O-])cc1 (configuration not stated),0.725 (inactive),0.837,-0.917,-3.22 (inactive),0.433 (inactive),0.104 (inactive)
CCCCCCCCCCC(O)C1C=CC2C(=O)N(C)C(=O)C2N1NC(=O)OC(C)(C)C (configuration not stated),0.0658 (inactive),0.502,-0.451,-2.93 (inactive),1.91 (inactive),1.4 (inactive)
COC(=O)[C@@]1(Cc2ccc(OC)cc2)[C@H]2c3cc(C(=O)N(C)C)n(C[C@H](O)CO)c3C[C@H]2CN1C(=O)c1ccccc1,0.309 (inactive),-0.587,-1.74,-3.35 (inactive),0.708 (inactive),0.22 (inactive)
O=C1O[C@H](c2ccccc2)[C@H](c2ccccc2)N2[C@H]1[C@@H](C(=O)Nc1nc3ccccc3s1)[C@]1(C(=O)Nc3ccc(C#CCCO)cc31)[C@H]2c1ccc(O)cc1,0.25 (inactive),0.625,0.902,-1.02 (inactive),-0.334 (inactive),-0.376 (inactive)
COc1ccc([Si](C)(C)[C@@H]2[C@@H](CCO)O[C@]3(C(=O)N(Cc4ccc(N5CCCCC5=O)cc4)c4ccccc43)[C@H]2C)cc1,2.99 (inactive),0.769,-2.69,-5.03 (inactive),-0.913 (inactive),0.261 (inactive)
CC(C)(C)OC(=O)CC[C@@]1(C(=O)NCc2ccccc2)N=C(c2ccc(OCCCO)cc2)O[C@@H]1c1ccccc1N=[N+]=[N-],-0.208 (inactive),0.759,-2.1,-1.44 (inactive),-0.347 (inactive),0.14 (inactive)
COc1cc(OC)c(C(O)C2C=CC3C(=O)N(c4ccccc4)C(=O)C3N2Nc2ccccc2)cc1Br (configuration not stated),1.02 (inactive),0.577,0.0461,-3.38 (inactive),-0.754 (inactive),-0.747 (inactive)
O=C(CS)NCCCCCCNC(=O)[C@H]1C[C@H]2C(=O)N[C@@H](Cc3ccccc3)C(=O)N2[C@H]1c1ccc(O)cc1,0.398 (inactive),0.849,-0.0607,-1.23 (inactive),-0.836 (inactive),-0.555 (inactive)
C=C(C)[C@@H]1CC=C(C(O)C2C=CC3C(=O)N(c4ccccc4)C(=O)C3N2Nc2ccccc2F)CC1 (some centres not stated),0.301 (inactive),0.656,-0.282,-1.52 (inactive),0.749 (inactive),0.372 (inactive)
COCCOC(=O)N1C(=O)[C@@]2(c3cc(C#CCCO)ccc31)[C@H](c1ccccc1OCCO)N1[C@H](c3ccccc3)[C@H](c3ccccc3)OC(=O)[C@H]1[C@@H]2C(=O)Nc1nc2ccccc2s1,1.45 (inactive),0.823,-1.45,1.85 (inactive),0.0686 (inactive),0.0927 (inactive)
CCOC(=O)C1=C[C@@H](c2ccccc2)N(S(=O)(=O)c2ccc(C)cc2)[C@H]1c1ccccc1Cl,0.566 (inactive),0.307,-2.02,0.552 (inactive),-0.339 (inactive),-0.865 (inactive)
COCCOC(=O)N1C(=O)[C@@]2(c3cc(C#CC4=CCCCC4)ccc31)[C@H](c1ccc(O)cc1)N1[C@H](c3ccccc3)[C@H](c3ccccc3)OC(=O)[C@H]1[C@@H]2C(=O)N1CCN(c2ncccn2)CC1,-0.0719 (inactive),0.306,0.145,-0.674 (inactive),-0.231 (inactive),-0.758 (inactive)
O=C1O[C@@H](c2ccccc2)[C@@H](c2ccccc2)N2[C@@H](c3ccc(O)cc3)[C@]3(C(=O)Nc4ccc(C#CC5(O)CCCCCC5)cc43)[C@@H](C(=O)NC[C@H](O)c3ccccc3)[C@H]12,0.0382 (inactive),0.691,-0.627,-3.55 (inactive),0.206 (inactive),0.345 (inactive)
C[C@@H]1ON(c2ccc(C(=O)OC(C)(C)C)cc2)[C@H](c2ccc(O)cc2)[C@H]1C(=O)N1C(=O)OC[C@H]1Cc1ccccc1,0.047 (inactive),0.599,-0.393,-3.64 (inactive),-0.0209 (inactive),-0.154 (inactive)
